Among the test systems are SR leukemia; RPMI-8226 leukemia; OVCAR-8 ovarian; OVCAR-5 ovarian; OVCAR-4 ovarian; SK-OV-3 ovarian; IGROV1 ovarian; OVCAR-3 ovarian; HS 578T breast; NCI/ADR-RES ovarian; T-47D breast; BT-549 breast; MDA-MB-435 melanoma; SW-620 colon; MCF7 breast; HCT-116 colon; HCC-2998 colon; KM12 colon; MDA-MB-468 breast.
Holding throughout (experiment): NCI-60 one-dose screen, 48 h (100 = growth as untreated, 0 = no growth, -100 = all killed)
Common to all, as to settings: 10 µM unless noted

Structures are written as SMILES. The panel holds about 83,000 compounds, 20% with a hit somewhere; the sample as a whole holds those more often.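 Plates (96-well) were seeded with cells, treated with compound at one concentration, and incubated for 48 hours before percent growth was determined.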 Unmarked numbers belong to inactive results. Calls of active or inactive are those of the source. The calls were made as follows: active = growth percent below 10; inactive = the rest.

Eight molecules from PubChem BioAssay (NCI) can be followed below.

In the case of `CCOc1ccccc1[C@H]1C(C(=O)c2ccc(Cl)cc2)C2(N[C@@H]1c1ccccc1)C(=O)Nc1ccccc12` (some centres not stated), the growth in the test with SR leukemia is -38% (active); in the test with RPMI-8226 leukemia, 10.9%; in the test with OVCAR-8 ovarian, 28%; in the test on OVCAR-5 ovarian, 14.5%; with OVCAR-4 ovarian it was 17.7%; with SK-OV-3 ovarian, 26%. Moreover, the growth is 17.9% in the test with IGROV1 ovarian; 25.5% with OVCAR-3 ovarian; 6.17% (active) in the test on HS 578T breast; -40.6% (active) in the test with NCI/ADR-RES ovarian; 10% in the test on T-47D breast; -35% (active) with BT-549 breast. In addition, the growth was -28.3% (active) in the test on MDA-MB-435 melanoma; 21% in the test with SW-620 colon; -9.52% (active) in the test on MCF7 breast; 3.88% (active) in the test on HCT-116 colon; 6.07% (active) with HCC-2998 colon; 12.4% in the test on KM12 colon. Besides, the growth in the test with MDA-MB-468 breast was -31.1% (active).
With `COc1ccc(NC(=O)Nc2nc3ccc([N+](=O)[O-])cc3s2)cc1`, the growth with SR leukemia was 5.15% (active); in the test on RPMI-8226 leukemia, -2.91% (active); in the test with OVCAR-8 ovarian, 17.1%; with OVCAR-5 ovarian it was 60.4%; with OVCAR-4 ovarian, 15.2%; in the test with SK-OV-3 ovarian, 58.6%. Besides, the growth with IGROV1 ovarian was 26.4%; in the test on OVCAR-3 ovarian it was 18%; with HS 578T breast, 5.84% (active); in the test with NCI/ADR-RES ovarian, -1.49% (active); with T-47D breast it was 4.2% (active); in the test with BT-549 breast it was 17.9%. Besides, the growth was 23% with MDA-MB-435 melanoma; 15% with SW-620 colon; 0.377% (active) in the test on MCF7 breast; 10.3% in the test on HCT-116 colon; 19.2% with HCC-2998 colon; 3.81% (active) in the test on KM12 colon. Further, the growth in the test with MDA-MB-468 breast was -7.85% (active).
`CCOC(=O)c1ccc(NC(=S)NC(=O)c2cccc(NC(=O)c3ccc(C)cc3)c2)cc1`: the growth in the test with SR leukemia was 54.5%; with RPMI-8226 leukemia, 62.4%; in the test on OVCAR-8 ovarian, 28.9%; in the test with OVCAR-5 ovarian, 77.3%; in the test on OVCAR-4 ovarian, 27.8%; with SK-OV-3 ovarian, 73.5%. The growth with IGROV1 ovarian is 73.6%; with OVCAR-3 ovarian it was 61.4%; in the test with HS 578T breast, 53.4%; in the test with NCI/ADR-RES ovarian it was 65.9%; in the test with T-47D breast it was 67.9%; in the test on BT-549 breast it was 63.3%. The growth in the test with MDA-MB-435 melanoma was 86.1%; with SW-620 colon it was 68.2%; in the test with MCF7 breast it was 64.2%; in the test with HCT-116 colon, 49.1%; in the test on HCC-2998 colon, 98.4%; in the test with KM12 colon, 97.5%. Besides, the growth with MDA-MB-468 breast was 94.1%.
For `O=C(Nc1nc2ccccc2s1)Nc1ccccc1Cl`, the growth is 111% in the test on SR leukemia; 91.9% in the test on RPMI-8226 leukemia; 48.5% in the test on OVCAR-8 ovarian; 89.6% in the test with OVCAR-5 ovarian; 34.2% with OVCAR-4 ovarian; 49.2% with SK-OV-3 ovarian. Besides, the growth was 79.4% in the test with IGROV1 ovarian; 111% in the test on OVCAR-3 ovarian; 22.7% in the test on HS 578T breast; 76% in the test with NCI/ADR-RES ovarian; 68% with T-47D breast; 129% in the test on BT-549 breast. The growth was 100% in the test on MDA-MB-435 melanoma; 96.8% in the test on SW-620 colon; 69% with MCF7 breast; 79.7% in the test with HCT-116 colon; 97.3% in the test on HCC-2998 colon; 93.1% in the test with KM12 colon. Further, the growth with MDA-MB-468 breast is 97%.
As to `COC(=O)c1cc(C(=O)C(C)(C)C)n2c3ccccc3c3ccccc3c12`, the growth with SR leukemia is 69.7%; in the test on RPMI-8226 leukemia, 70.2%; in the test on OVCAR-8 ovarian, 98.6%; with OVCAR-5 ovarian it was 98.6%; in the test on OVCAR-4 ovarian it was 85.9%; with SK-OV-3 ovarian, 109%. Moreover, the growth was 86.2% in the test with IGROV1 ovarian; 110% in the test with OVCAR-3 ovarian; 99.3% with HS 578T breast; 89.3% in the test with NCI/ADR-RES ovarian; 47.1% in the test on T-47D breast; 111% in the test on BT-549 breast. Besides, the growth in the test on MDA-MB-435 melanoma is 105%; in the test with SW-620 colon, 101%; in the test with MCF7 breast, 86.2%; with HCT-116 colon it was 88.4%; with HCC-2998 colon, 124%; in the test on KM12 colon it was 79.5%. Besides, the growth in the test with MDA-MB-468 breast was 88.3%.
Regarding `COc1cc(C2CC(c3ccc(S(=O)(=O)NCCNc4nc(N(C)C)nc(N5CCOCC5)n4)cc3)=Nc3c(N)nc(N)nc3N2)cc(OC)c1OC` (configuration not stated), the growth in the test with SR leukemia is 93.3%; in the test with RPMI-8226 leukemia, 84.9%; with OVCAR-8 ovarian, 103%; in the test with OVCAR-5 ovarian, 93.4%; with OVCAR-4 ovarian, 95.1%; with SK-OV-3 ovarian it was 115%. The growth was 105% with IGROV1 ovarian; 105% in the test on OVCAR-3 ovarian; 76.6% with HS 578T breast; 92.8% with NCI/ADR-RES ovarian; 95% with T-47D breast; 95.2% in the test on BT-549 breast. Moreover, the growth is 104% in the test on MDA-MB-435 melanoma; 99% in the test on SW-620 colon; 95.1% in the test with MCF7 breast; 90% with HCT-116 colon; 109% with HCC-2998 colon; 100% in the test on KM12 colon. For the same molecule, the growth with MDA-MB-468 breast is 95.4%.
With `Cc1ccc(C2CC(c3ccc(NC(=O)Nc4ccccc4)cc3)=NN2c2ccc(S(C)(=O)=O)cc2)cc1` (configuration not stated), the growth was 15.5% in the test with SR leukemia; -0.47% (active) in the test on RPMI-8226 leukemia; 7.91% (active) with OVCAR-8 ovarian; -51.3% (active) in the test with OVCAR-5 ovarian; 17.6% with OVCAR-4 ovarian; 26.8% in the test on SK-OV-3 ovarian. Further, the growth in the test with IGROV1 ovarian is -28.1% (active); with OVCAR-3 ovarian, -2.63% (active); in the test on HS 578T breast, 21.3%; with NCI/ADR-RES ovarian, -35.3% (active); in the test on T-47D breast, 11.9%; in the test on BT-549 breast it was -32.8% (active). The growth in the test with MDA-MB-435 melanoma was -7.07% (active); with SW-620 colon it was -42.6% (active); in the test on MCF7 breast it was -34.3% (active); in the test with HCT-116 colon it was -36.5% (active); in the test on HCC-2998 colon, -80.7% (active); with KM12 colon, -2.32% (active). For the same molecule, the growth in the test with MDA-MB-468 breast was -1.05% (active).
On to `COc1cc2cc(C(=O)N3C[C@@H](CCl)c4c3cc(OC(=O)N(C)CCSSCCN3CCOCC3)c3ccccc43)[nH]c2c(OC)c1OC`, for which the growth in the test on SR leukemia is -23.5% (active); in the test on RPMI-8226 leukemia, -11.5% (active); in the test on OVCAR-8 ovarian it was -41.4% (active); with OVCAR-5 ovarian it was -42.8% (active); in the test on OVCAR-4 ovarian, -36.7% (active); in the test with SK-OV-3 ovarian, -30% (active). The growth with IGROV1 ovarian was -27.6% (active); with OVCAR-3 ovarian, -1.85% (active); with HS 578T breast it was -15.2% (active); in the test on NCI/ADR-RES ovarian, -33.4% (active); with T-47D breast, -6.52% (active); in the test with BT-549 breast, -58.5% (active). Moreover, the growth with MDA-MB-435 melanoma is -41.2% (active); in the test with SW-620 colon, 6.21% (active); in the test with MCF7 breast, -33.5% (active); with HCT-116 colon, -12.9% (active); in the test with HCC-2998 colon, -58.7% (active); with KM12 colon it was -31.1% (active). Besides, the growth with MDA-MB-468 breast was -77.3% (active).
